# Data taken from PubChem BioAssay.
# Values without a mark were called inactive. Calls of active or inactive are those of the source. No stated cut-off is given here; in the data, active means fold change permeability below about 0.7 or above about 1.3; inactive means in between.
# Test: modulators of brain endothelial barrier permeability, primary screen, cell-based, FITC-avidin fluorescence, HTS (AID 1963498); further: test concentration not given here
# Details: actives lie on both sides
row,SMILES,fold change permeability
1,CN1C2CCCC1CC(NC(=O)c1nn(C)c3ccccc13)C2 (stereo not given),1.4 (active)
2,CC(=O)[C@H]1CCC2C3CC=C4C[C@@H](OS(=O)(=O)O)CC[C@]4(C)C3CC[C@@]21C (stereo not given in full),1
3,c1ccc(-c2ccccn2)nc1,1
4,O=C1Nc2ccc(Cl)cc2[C@@](C#CC2CC2)(C(F)(F)F)O1,1.2
5,O=C(NCc1ccc(F)cc1)C1CCN(S(=O)(=O)c2cc(Cl)cc(Cl)c2)CC1,1.5 (active)
6,S=C(Nc1ccccc1)Nc1nccs1,1.3 (active)
7,Cc1cc(NC2CCCCC2)nc(-n2nc(C)cc2C)n1,1.3 (active)
8,CN(C)CCCN1c2ccccc2CCc2ccc(Cl)cc21,1.1
9,CNCC(O)c1ccc(O)c(O)c1 (stereo not given),0.8
10,CN(C)CC/C=C1\c2ccccc2COc2ccccc21,1.4 (active)
11,O=C1Nc2nc(-c3c(O)cccc3OCC3CC3)cc([C@@H]3CCCNC3)c2CO1,1.6 (active)
12,O=C(c1cccc(-c2ccc(-c3cn(C(=O)N4CCCCC4c4ccccc4)nn3)cc2)c1)N1CCCCC1 (stereo not given),1.1
13,O=c1cc(-c2ccc(O)cc2)oc2cc(O)cc(O)c12,1.2
14,Clc1ccc2nsnc2c1NC1=NCCN1,1.9 (active)
15,CN(C)c1ccccc1CN1CCCN(Cc2ccccc2N(C)C)C1c1ccncc1,1.1
16,Cc1[nH]c(=O)c(C#N)cc1-c1ccc2nccn2c1,0.8
17,Oc1ccc(/C=C/c2cc(O)cc(O)c2)cc1,1.7 (active)
18,Nc1nc(Nc2ccccc2)nc2c1ncn2[C@@H]1O[C@H](CO)[C@@H](O)[C@H]1O,0.8
19,CN(C)c1ccc(/C=C2\C(=O)Nc3ccccc32)cc1,1.6 (active)
20,N[C@H](C(=O)O)[C@H](O)c1ccc(O)c(O)c1,0.9

row,SMILES,fold change permeability
1,C#CCN(C)CCCOc1ccc(Cl)cc1Cl,1.3 (active)
2,CCCCCCN(CCCCCC)C(=O)Cc1c(-c2ccc(F)cc2)[nH]c2ccccc12,1.4 (active)
3,O=C(O)c1cc(=O)c2c(Cl)cc(Cl)cc2[nH]1,1.1
4,CCC(=O)c1ccc2c(c1)N(CCCN(C)C)c1ccccc1S2,1.1
5,Cc1cc(C)nc(SCC(=O)Nc2ncc(Cc3cccc4ccccc34)s2)n1,1.4 (active)
6,NC(=O)C1=CN(C2OC(COP(=O)(O)OP(=O)(O)OC[C@H]3O[C@@H](n4cnc5c(N)ncnc54)C(OP(=O)(O)O)[C@H]3O)C(O)C2O)C=CC1 (stereo not given in full),0.9
7,C[C@@](Cc1ccc(O)c(O)c1)(NN)C(=O)O,1.2
8,Cc1cc(CN)cc(C)c1NC(=O)c1ccc(-c2cc(Cl)ccc2Cl)o1,1.5 (active)
9,NC(CCCP(=O)(O)O)C(=O)O (stereo not given),0.9
10,Oc1ccc(-c2nc(-c3ccc(F)cc3)c(-c3ccncc3)[nH]2)cc1,1.1
11,COc1cc(-c2cc(-c3ccc(N4CCNCC4)cc3)cnc2C)cc(OC)c1OC,1.2
12,Nc1ncnc2c1ncn2[C@@H]1O[C@H](COP(=O)(O)OP(=O)(O)OP(=O)(O)OP(=O)(O)OC[C@@H]2O[C@H](n3cnc4c(N)ncnc43)C(O)[C@@H]2O)[C@H](O)C1O (stereo not given in full),1
13,Nc1ncnc2c1nc(Sc1ccc(Cl)cc1)n2C1OC2COP(=O)(O)O[C@@H]2[C@@H]1O (stereo not given in full),0.9
14,COc1cc2nc(N3CCCC3)nc(NCCCCCN3CCCC3)c2cc1OC,1.2
15,COc1ccccc1N1CCN(CCN(C(=O)C2CCCCC2)c2ccccn2)CC1,2 (active)
16,Brc1c(NC2=NCCN2)ccc2nccnc12,1.6 (active)
17,Cc1ccc(S(=O)(=O)N[C@@H](Cc2ccccc2)C(=O)CCl)cc1,1.8 (active)
18,Nc1nc(Cl)nc2c1ncn2[C@@H]1O[C@H](CO)[C@@H](O)[C@H]1O,0.9
19,CCCCCCC(=O)OC1CC(C)(C)NC(C)(C)C1,0.9
20,C=CCc1ccccc1OCC(O)CNC(C)C (stereo not given),1.2
